In PubChem BioAssay (NCATS):
Inconclusive results are not listed. Active and inactive are the calls of the source. Unless noted, calls follow the shape of the dose curve; as a rule, active = well fitted curve in the direction sought with a large enough effect; inconclusive = small, poorly fitted or top-dose-only effect, or another doubt; inactive = no such curve, though single readings can be large; an effect the other way counts as inactive or inconclusive.

Key:
[1] = target: Glutathione peroxidase 1 (Homo sapiens) (UniProt P07203); assay: Primary qHTS Assay for Inhibitors of Recombinant Selenoprotein Glutathione Peroxidase 1 (GPX1) (AID 1845191); also: nearly all actives have a fitted effect of over 65% in size; also: potency is read from the fitted curve at half-maximal effect; as to activity, negative = inhibition: % is scaled to controls: 0 for no effect and ±100 for the full control effect
Sequence of Glutathione peroxidase 1 (Homo sapiens) (P07203 whole entry, looked up): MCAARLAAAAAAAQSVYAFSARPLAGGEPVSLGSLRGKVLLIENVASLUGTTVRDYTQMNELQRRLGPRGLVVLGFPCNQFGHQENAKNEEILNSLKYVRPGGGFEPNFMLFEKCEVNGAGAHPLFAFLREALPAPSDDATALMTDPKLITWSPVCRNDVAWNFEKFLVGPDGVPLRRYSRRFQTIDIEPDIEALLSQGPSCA
In short: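 GPX1 10 nM, GR 100 nM, GSH 1 mM, NADPH 0.5 mM, CHP 0.5 mM (final). 30-min cpd preincubation, RT. Ex340/Em450 read t=0, t=15 min.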

[2] = target: Phospholipid hydroperoxide glutathione peroxidase GPX4 (Homo sapiens) (UniProt P36969); assay: Primary qHTS Assay for Inhibitors of Recombinant Selenoprotein Glutathione Peroxidase 4 (GPX4) (AID 1845192); also: nearly all actives have a fitted effect of over 65% in size; as to activity change, negative = inhibition: series mostly up to about 50 µM; % is scaled to controls: 0 for no effect and ±100 for the full control effect
Sequence of Phospholipid hydroperoxide glutathione peroxidase GPX4 (Homo sapiens) (P36969 whole entry, looked up): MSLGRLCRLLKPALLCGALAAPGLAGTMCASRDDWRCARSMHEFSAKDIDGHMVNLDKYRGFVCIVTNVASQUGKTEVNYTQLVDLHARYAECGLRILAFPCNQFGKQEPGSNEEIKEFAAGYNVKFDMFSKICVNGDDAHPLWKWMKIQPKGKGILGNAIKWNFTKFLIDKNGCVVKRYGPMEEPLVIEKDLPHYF
In short: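 qHTS, GR-coupled: GPX4 200 nM + cpd 30 min RT → GSH 1 mM, NADPH 0.5 mM, GR 100 nM → CHP 0.5 mM start; fluor 340/450 at t0 and t15 min; no-enzyme wells as control.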

[3] = target: Luciferin 4-monooxygenase (Photinus pyralis) (UniProt P08659); assay: Primary firefly luciferase (FLuc) qHTS assay for identification of artifact compounds. (AID 1845220); also: nearly all actives have a fitted effect of over 60% in size;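 as to activity change, negative = inhibition: series mostly up to about 54 µM; plate controls were DMSO vehicle for no effect and no enzyme for full effect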
In short: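 Reaction readout was CCD-imaged luminescence, taken 5 min after adding 10 nM purified firefly enzyme to compound-treated wells holding 10 uM luciferin and ATP in pH 7.6 buffer.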

[4] = system: Nanoluciferase (engineered Oplophorus gracilirostris luciferase); assay: Primary Nanoluciferase (NLuc) qHTS assay for identification of artifact compounds. (AID 1845222);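 also: NLuc secreted into diluted conditioned medium of S16 cells; series mostly up to about 54 µM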
In short: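 Concentration-response data were obtained by luminescence after 5 min with Nano-Glo substrate at 1:100. The enzyme was diluted S16 NLuc-expressing cell medium, preincubated with compound for 15 min at RT. Curves were fitted with a 4-parameter Hill model.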

[5] = Primary redox qHTS assay for identification of artifact compounds. (AID 1845223);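 also: 0% = DMSO and 100% = reference compound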
In short: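 Redox-cycling detection via DTT (250 uM final) oxidation coupled to Amplex Red (25 uM)/HRP (250 mU/mL) in HBSS. 15 min preincubation plus 30 min after DTT, room temperature. Ex/Em 525/598 nm; 4-parameter Hill fit against DMSO and 10 uM DA3003.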

[6] = Primary fluorescence-based thiol-reactive (MSTI) qHTS assay for identification of artifact compounds. (AID 1845221);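 also: series mostly up to about 54 µM; thiol-reactive compounds lower the probe fluorescence signal; nearly all actives have a fitted effect of over 65% in size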
In short: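 Curve-fitted percent inhibition (4-parameter Hill) derived from fluorescence, Ex 525/Em 598 nm, scaled with Acetyl-MSTI and MSTI; 1 h incubation at room temperature.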

[7] = qHTS drug screen for cell cycle checkpoint inhibitors in PARPi-resistant BRCA-mutant ovarian cancer cell lines. (AID 1963452; calls by dose curve); conditions: PEO1/OlaR viability, CellTiter-Glo luminescence, 96 h, stronger effect = lower value
In short: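 PEO1, PEO4 and PEO1/OlaR ovarian cancer cells, 600 per well, exposed 96 h at 37C to a dilution series. Viability read by CellTiter-Glo luminescence, normalized to DMSO and empty wells; activity summarized as Z-AUC.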

[8] = measured here: PEO1 parental Z-AUC

C/C=C/C=C/C(O)=C1\C(O)=C(C)C(=O)[C@@]2(C)OC(=O)[C@@](C)(NC(=O)/C=C/C(=O)O)[C@@H]12
inactive: Potency [1] | Potency [2] | Potency [3] | Potency [4] | Potency [5]

C/C=C/C=C/C(=O)N1CC[C@]23c4ccccc4N[C@H]4N(C)c5cccc6c5[C@@]42CCN([C@H]6C2OC2(C)C)[C@H]13 (stereo partly drawn)
inactive: Potency [1] | Potency [2] | Potency [3] | Potency [4] | Potency [5]

C=C1CCC2C(C(C)(C)O)CCC2(C)CC(O)C(=C)CCC1O (stereo not drawn)
inactive: Potency [1] | Potency [2] | Potency [3] | Potency [4] | Potency [5]

COc1cc(C(=O)O)ccc1OC1OC(CO)C(O)C(O)C1O (stereo not drawn)
inactive: Potency [1] | Potency [2] | Potency [3] | Potency [4] | Potency [5]

CC(C)(O)CC(CO)NC(=O)CC(O)CC(=O)Cc1ccccc1 (stereo not drawn)
inactive: Potency [1] | Potency [2] | Potency [3] | Potency [4] | Potency [5]

CC(C)=CCCC1(C)C=Cc2c(c(C)cc3c2[nH]c2ccccc23)O1 (stereo not drawn)
inactive: Potency [1] | Potency [2] | Potency [3] | Potency [4] | Potency [5]

CCOCCn1nc(CC)c2nc(N3CCC(C(=O)O)CC3)nc(Nc3cc(C)ccn3)c21
inactive: Potency [1] | Potency [2] | Potency [3] | Potency [4] | Potency [5]

Cc1cc(C)cc(C(=O)NOCCCCCC(=O)NO)c1
inactive: Potency [1] | Potency [2] | Potency [3] | Potency [4] | Potency [5]

C=C(CO)C12OC1C1(C)C(=CC2=O)C(O)C(O)CC1C (stereo not drawn)
inactive: Potency [1] | Potency [2] | Potency [3] | Potency [4] | Potency [5]

CC(=O)N[C@@H](CCCCN)C(=O)N(C)[C@@H](CC(C)C)C(=O)N[C@H](C(=O)N(C)[C@@H](Cc1ccccc1)C(=O)N[C@H](Cc1ccccc1)C(N)=O)C(C)C
inactive: activity, negative = inhibition [1] 0.986% [at 4.49 µM] | outcome [2] inactive [at 4.52 µM] | activity change, negative = inhibition [3] 1.94% [at 6.45 µM] | activity, negative = inhibition [4] 2.14% [at 6.45 µM] | redox activity (% of DA3003) [5] -1.23% [at 6.41 µM]

CC1CC(O)/C=C/C(O)C(O)CC(=O)Cc2c(Cl)c(O)cc(O)c2C(=O)O1 (stereo not drawn)
inactive: Potency [1] | Potency [2] | Potency [3] | Potency [4] | Potency [5]

CC1=C(COC2OC(CO)C(O)C(O)C2O)C(C(CO)C(=O)O)CC1 (stereo not drawn)
inactive: Potency [1] | Potency [2] | Potency [3] | Potency [4] | Potency [5]

CC1(C)CC[C@]2(C(=O)O[C@@H]3O[C@H](CO)[C@@H](O)[C@H](O)[C@H]3O)CC[C@]3(C)C(=CCC4[C@@]5(C)C[C@@H](O)[C@H](O)C(C)(C)C5CC[C@]43C)C2[C@@H]1O (stereo partly drawn)
inactive: Potency [1] | Potency [2] | Potency [3] | Potency [4] | Potency [5]

Cc1ncc(CCCN(C)C)cc1Nc1ncc2c(n1)-c1ccc(C(F)(F)F)cc1NC(=S)C2
inactive: Potency [2] | Potency [3] | Potency [4] | Potency [5]
active: Potency [1] 12.8 µM

O=S(=O)(c1ccc(S(=O)(=O)n2cnc3ccccc32)cc1)N1CCCCCC1
inactive: Potency [1] | Potency [2] | Potency [3] | Potency [4] | Potency [5]

C(#Cc1nc2ncccc2nc1OCCN1CCCC1)c1ccccc1
inactive: Potency [1] | Potency [2] | Potency [6] | Potency [4]

CN(C)C/C=C/C(=O)Nc1cccc(C(=O)Nc2cccc(Nc3ncc(Cl)c(-c4c[nH]c5ccccc45)n3)c2)c1
-1.32: Z-AUC ([7]; measured here: PEO4 Z-AUC)
inactive: Potency [1] | Potency [2] | Potency [3] | Potency [4] | Potency [5] | Z-AUC [7] -1.57
-1.76: Z-AUC [7, 8]

O=C(CSc1nc2c(c(=O)n1-c1ccccc1)SCC2)Nc1ccc(-c2ccccc2)cn1
inactive: Potency [1] | Potency [2] | Potency [6] | Potency [4] | Potency [5]

O=C(C(c1ccccc1)c1ccccc1)N1CCN(CC(O)COc2cccc3ncccc23)CC1 (stereo not drawn)
0.623: Z-AUC [7, 8]
0.296: Z-AUC ([7]; measured here: PEO4 Z-AUC)
inactive: Potency [1] | Potency [2] | Potency [3] | Potency [4] | Z-AUC [7] 0.889

COc1ccc([C@@]2(O)c3c(ccc(CC=C(C)C)c3O)NC(=O)[C@@H]2OC)cc1
inactive: Potency [1] | Potency [2] | Potency [6] | Potency [4] | Potency [5]

O=S(=O)(Nc1ccccn1)c1ccc(N=Cc2c(O)[nH]c3ccc4ncsc4c23)cc1
inactive: outcome [1] inactive [at 9.52 µM] | outcome [2] inactive [at 9.73 µM] | outcome [3] inactive [at 11.6 µM] | activity, negative = inhibition [4] -7.47% [at 11.6 µM] | redox activity (% of DA3003) [5] -4.81% [at 11.5 µM]

C#CCN(Cc1cc2c(=O)n(C)c(CN3CCN(C)CC3)nc2cc1Cl)c1ccc(C(=O)NCc2cccnc2)cc1
inactive: Potency [1] | Potency [2] | Potency [6] | Potency [4]
